High-throughput results (PubChem BioAssay)
Compounds with a hit are over-represented: about 2.5% of the library has one in this group of screens.
Cruzain inh Det: cruzain (T. cruzi) inhibition with detergent; P25779; purified cruzain, Z-FR-AMC fluorescence, 0.01% Triton; Potency, µM, inactives show max response, negative = inhibition, most hits filed as inhibitors; actives 0.43% (n = 200,000); AID 1478;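 also: plate controls were neutral wells for no effect and buffer without enzyme for full effect; nearly all actives have a fitted effect of over 40% in size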
Target sequence (P25779 123-467 limits assumed): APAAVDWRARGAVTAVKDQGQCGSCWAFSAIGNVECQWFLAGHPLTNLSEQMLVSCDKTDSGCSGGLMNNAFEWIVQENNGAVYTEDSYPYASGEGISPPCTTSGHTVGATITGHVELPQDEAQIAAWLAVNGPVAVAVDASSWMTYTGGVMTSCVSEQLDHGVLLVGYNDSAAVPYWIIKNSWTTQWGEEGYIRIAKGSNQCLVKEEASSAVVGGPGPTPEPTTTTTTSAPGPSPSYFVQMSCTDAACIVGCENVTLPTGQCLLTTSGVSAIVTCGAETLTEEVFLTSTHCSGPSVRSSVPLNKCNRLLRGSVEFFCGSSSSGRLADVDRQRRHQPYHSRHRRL
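In this qHTS format, compounds are incubated with 1.5 nM cruzain for 15 min at room temperature before 2 uM Z-FR-AMC is added. Release of AMC is followed at 360/450 nm, and progress is taken as the 60 s fluorescence difference.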
Cruzain inh noDet: blocks cruzain activity in detergent-free assay; purified cruzain, Z-FR-AMC fluorescence, no detergent; P25779; actives 2.3% (n = 200,000); Potency, µM, inactives show max response, negative = inhibition, hits mostly inhibitors;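 also: plate controls were enzyme without inhibitor for no effect and buffer without enzyme for full effect; nearly all actives have a fitted effect of over 40% in size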
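Detergent-free condition (0.00005% Triton X-100) in acetate buffer pH 5.5 with DTT. 1.5 nM enzyme and compound were pre-mixed 15 min, then 2 uM Z-FR-AMC substrate added; reaction progress from fluorescence change between first and third reads (60 s).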
Starred values were filed as active, the others as inactive; ? = inconclusive. Calls follow the shape of the dose curve; as a rule, active = well fitted curve in the direction sought with a large enough effect; inconclusive = small, poorly fitted or top-dose-only effect, or another doubt; inactive = no such curve, though single readings can be large; an effect the other way counts as inactive or inconclusive. Potency is read from the fitted curve at half-maximal effect.

SMILES | Cruzain inh Det | Cruzain inh noDet
CC(C)(C)NC(=O)CSc1nncn1-c1ccccc1 | -2% | 0%
COc1ccc2c(c1)CCc1c(C(=O)Nc3cc(C)n(Cc4ccc(Cl)cc4)n3)noc1-2 | -3% | 13µM*
COc1ccccc1CNc1ncnc2c1c(-c1ccccc1)cn2-c1ccc(Br)cc1 | -1% | 7.9µM*
COC(=O)c1cc2c(=O)n3ccccc3nc2n(C)c1=N | 11µM* | ?
O=C(Cc1ccccc1)Nc1nc2ccccc2[nH]1 | 0% | 2%
N/N=C1/c2ccccc2N[C@H]1OC(=O)Nc1ccccc1 | -10% | -6%
CCN(C(=O)COC(=O)CNC(=O)c1ccc(C)c(C)c1)C1CCS(=O)(=O)C1 (stereo not drawn) | 25µM* | 16µM*
CCC(C(=O)NC1CCCC1)n1c(SCc2cccc(C)c2)nc2ccncc21 (stereo not drawn) | -15% | 1%
O=C(CSc1ncc(S(=O)(=O)c2ccc(Br)cc2)c(=O)[nH]1)NCc1ccc(Cl)cc1 | -14% | ?
CC(C)Sc1nnc([C@@H](N)Cc2c[nH]c3ccccc23)o1 | -2% | 7%
CCc1ccc(C(=O)c2cn(CC(=O)Nc3cccc(C)c3C)c3nc(C)ccc3c2=O)cc1 | 1% | -3%
COc1ccccc1NC(=O)Nc1ccc(Br)cn1 | -1% | -6%
CCCCNC(=O)c1nn(-c2ccc(C)cc2)c(=O)n(C)c1=O | -4% | -16%
COc1ccc(-c2nc3n(n2)C(c2ccccc2F)C(C(=O)Nc2cccnc2)=C(C)N3)cc1OC (stereo not drawn) | -5% | 29%
CN(C)c1ccc(NC(=O)c2sc(SCC(=O)Nc3ccc(Br)cc3)nc2N)cc1 | 6% | 10µM*
Cc1cc(C)c(-c2csc(Cc3nc(-c4cc5ccccc5oc4=O)cs3)n2)cc1C | -2% | 10µM*
CCN1CCN(c2nnc(-n3cccc3C(=O)Nc3cccc(OC)c3)s2)CC1 | 1% | -17%
Oc1cccc(-c2nc3ncccn3c2Nc2cccc(C(F)(F)F)c2)c1 | -15% | -4%
COc1ccc(-n2c(=O)c(-c3cccs3)nc3cnc(Nc4ccccc4)nc32)cc1 | -1% | 5%
CC1(C)Cc2c(c(N3CCCCC3)[nH]c(=S)c2C#N)CS1 | -1% | 13µM*
O=S(=O)(Nc1nc2ccccc2nc1Nc1ccc2c(c1)OCCO2)c1cccs1 | -5% | 25µM*
COc1ccc(-c2cn(/N=C/c3ccc(Cl)cc3Cl)c(N)n2)cc1 | -21% | 7.9µM*
Cc1cccc(NC(=O)Cn2cc(C(=O)c3ccco3)c3ccccc32)c1C | -11% | 16%
Cc1ccc(/C=C2/SC(=S)N(CCC(=O)N3CCN(c4ccccc4)CC3)C2=O)cc1 | 1% | -8%
CCOc1ccc(/C=N/NC(=O)Cc2csc(Nc3cccc(C(F)(F)F)c3)n2)c(OCC)c1 | 4% | ?
SMILES | Cruzain inh Det | Cruzain inh noDet
O=C(O)CNC(=O)/C(=C/c1ccco1)NC(=O)/C=C/c1ccccc1 | -6% | 2%
CCc1cccc(NC(=O)CN2C(=O)COc3ccc(S(=O)(=O)N4CCC(C)CC4)cc32)c1 | 0% | 14%
CCOc1ccc(-c2nn(-c3ccccc3)cc2/C=C2\SC(=S)N(Cc3ccco3)C2=O)cc1 | -6% | 10µM*
COc1ccc2nc(NC(=O)C3CCCN(S(=O)(=O)c4cccs4)C3)sc2c1 (stereo not drawn) | -2% | 25µM*
COc1ccc(Cl)cc1-n1c(/C=C/c2cccc3ccccc23)nc2ccccc2c1=O | 0% | 32µM*
CN(C)c1ccc(N=Cc2nc(-c3ccccc3)oc2OC(=O)c2cccc(Br)c2)cc1 | -21% | 25µM*
CCCn1nc([N+](=O)[O-])c(C(C#N)c2nc3ccccc3o2)c(Cl)c1=O (stereo not drawn) | -24% | 1%
COc1ccc(/C=C(/CC(=O)Nc2ccccc2)c2nc3ccccc3s2)cc1 | -7% | ?
Cc1cccc(NC(=O)CN2C(=O)S/C(=C\C(=O)Nc3ccc(Cl)cc3)C2=O)c1 | -1% | 13µM*
O=C1/C(=C/c2ccc(F)cc2)SC(=S)N1Nc1ncc(C(F)(F)F)cc1Cl | -8% | ?
Cc1ccc2nc(Nc3ccc(Br)cc3)nc(-c3ccccc3)c2c1 | 0% | 7%
Cc1ccc(C2c3[nH]c4ccccc4c3CCN2C(=O)Nc2ccc(C)c(C)c2)cc1 (stereo not drawn) | 1% | ?
CN(C)CCNC(=O)c1cc2c(=O)n(C)c3ccccc3c2n1C | 25µM* | ?
COc1ccc(N2C(=O)CC(Sc3ncn[nH]3)C2=O)c(OC)c1 (stereo not drawn) | 6% | ?
Nc1c(-c2cccc([N+](=O)[O-])c2)nc2ccccn12 | -10% | 20µM*
CCCSCCCNC(=O)CN1C(=O)COc2ccc(S(=O)(=O)N3CCCCCC3)cc21 | -1% | 16%
CCC(=O)N1CCc2cc(Br)cc(S(=O)(=O)N3CCCC(C(=O)Nc4cccc(Cl)c4C)C3)c21 (stereo not drawn) | -3% | -10%
